{
  "source": "paper PMC8384837",
  "about": "“Expanding the binding specificity for RNA recognition by a PUF domain”",
  "assay_in_all_cases": "yeast three-hybrid, YBZ-1, SC-Leu-His + 0.5 mM 3-AT, 4 days",
  "settings_in_all_cases": "tags: N-Gal4 AD-HA kept; label: inside an RPR1-promoter hybrid RNA with tandem MS2 sites; ssRNA",
  "key": {"[1]": {"molecular_target": "PUM1 PUF domain R2-RRT (Homo sapiens, UniProt Q14671 828-1176, N899R;Y900R;Q903T)", "outline": "(§1)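 Repeat regions from input (SC-Leu) and selection (SC-Leu-His + 0.5 mM 3-AT) plates were PCR-amplified and Illumina-sequenced after four days of growth. The cells were strain YBZ-1 with a LexA–MS2 coat fusion and a HIS3 reporter, co-expressing Pumilio-1 PUF domain libraries and matching RNA elements from a centromeric plasmid. The interaction score is the log change in variant frequency from input to selection, taken in log2 with a pseudocount of 1 for absent variants.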"}, "[2]": {"molecular_target": "PUM1 PUF domain R2-MVW (Homo sapiens, UniProt Q14671 828-1176, N899M;Y900V;Q903W)", "outline": "as §1"}, "[3]": {"molecular_target": "PUM1 PUF domain R2-KLS (Homo sapiens, UniProt Q14671 828-1176, N899K;Y900L;Q903S)", "outline": "as §1"}, "[4]": {"molecular_target": "PUM1 PUF domain R5-RRM (Homo sapiens, UniProt Q14671 828-1176, C1007R;Q1011M)", "outline": "as §1"}, "[5]": {"molecular_target": "PUM1 PUF domain R5-KKD (Homo sapiens, UniProt Q14671 828-1176, C1007K;R1008K;Q1011D)", "outline": "as §1"}, "[6]": {"molecular_target": "PUM1 PUF domain R4-ANA (Homo sapiens, UniProt Q14671 828-1176, N971A;H972N;Q975A)", "outline": "as §1"}, "[7]": {"molecular_target": "PUM1 PUF domain R3-PFD (Homo sapiens, UniProt Q14671 828-1176, C935P;R936F;Q939D)", "outline": "as §1"}, "[8]": {"molecular_target": "PUM1 PUF domain R3-SRK (Homo sapiens, UniProt Q14671 828-1176, C935S;Q939K)", "outline": "as §1"}, "[9]": {"molecular_target": "T1, PUM1 PUF domain R6-AWR (Homo sapiens, UniProt Q14671 828-1176, N1043A;Y1044W;Q1047R)", "T1 sequence": "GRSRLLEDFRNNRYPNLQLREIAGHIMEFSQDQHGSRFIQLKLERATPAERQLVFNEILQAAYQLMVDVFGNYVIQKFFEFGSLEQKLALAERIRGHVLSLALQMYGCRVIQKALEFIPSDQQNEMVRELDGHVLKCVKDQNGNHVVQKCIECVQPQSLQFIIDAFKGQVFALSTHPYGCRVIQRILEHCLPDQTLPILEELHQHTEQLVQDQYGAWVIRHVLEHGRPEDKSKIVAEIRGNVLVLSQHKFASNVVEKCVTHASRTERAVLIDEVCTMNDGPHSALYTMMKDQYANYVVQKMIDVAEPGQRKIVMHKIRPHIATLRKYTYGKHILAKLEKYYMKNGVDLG", "outline": "as §1"}, "[10]": {"molecular_target": "PUM1 PUF domain R4-GND (Homo sapiens, UniProt Q14671 828-1176, N971G;H972N;Q975D)", "outline": "as §1"}},
  "data": [
    {"sequence": "GGCUAGAACUAGUGGAUCCCCCGGCGCCCGGCGGCUCGAGCCCGGGUAAGUGUAAAGAGUCUGCAUGCCGCCGGGCGCCAUGCCUGCAGGUCGACUCUAGAAAACAUG", "values": [
      {"measurement": "binding signal", "setting": "[1]", "value": "2.91 log2 enrichment (interaction score)"},
      {"measurement": "binding signal", "setting": "[2]", "value": "3.45 log2 enrichment (interaction score)"},
      {"measurement": "binding signal", "setting": "[3]", "value": "2.37 log2 enrichment (interaction score)"}
    ]},
    {"sequence": "GGCUAGAACUAGUGGAUCCCCCGGCGCCCGGCGGCUCGAGCCCGGGUAAGUGUCAAUAGUCUGCAUGCCGCCGGGCGCCAUGCCUGCAGGUCGACUCUAGAAAACAUG", "values": [
      {"measurement": "binding signal", "setting": "[4]", "value": "4.35 log2 enrichment (interaction score)"},
      {"measurement": "binding signal", "setting": "[5]", "value": "3.56 log2 enrichment (interaction score)"}
    ]},
    {"sequence": "GGCUAGAACUAGUGGAUCCCCCGGCGCCCGGCGGCUCGAGCCCGGGUAAGUGUACAUAGUCUGCAUGCCGCCGGGCGCCAUGCCUGCAGGUCGACUCUAGAAAACAUG", "values": [
      {"measurement": "binding signal", "setting": "[6]", "value": "2.08 log2 enrichment (interaction score)"}
    ]},
    {"sequence": "GGCUAGAACUAGUGGAUCCCCCGGCGCCCGGCGGCUCGAGCCCGGGUAAGUGUAAUUAGUCUGCAUGCCGCCGGGCGCCAUGCCUGCAGGUCGACUCUAGAAAACAUG", "values": [
      {"measurement": "binding signal", "setting": "[7]", "value": "4.25 log2 enrichment (interaction score)"},
      {"measurement": "binding signal", "setting": "[8]", "value": "2.4 log2 enrichment (interaction score)"}
    ]},
    {"sequence": "GGCUAGAACUAGUGGAUCCCCCGGCGCCCGGCGGCUCGAGCCCGGGUAAGUGUAAAUAGUCUGCAUGCCGCCGGGCGCCAUGCCUGCAGGUCGACUCUAGAAAACAUG", "values": [
      {"measurement": "binding signal", "setting": "[7]", "value": "5.31 log2 enrichment (interaction score)"},
      {"measurement": "binding signal", "setting": "[4]", "value": "2.27 log2 enrichment (interaction score)"},
      {"measurement": "binding signal", "setting": "[9]", "value": "5.74 log2 enrichment (interaction score)"}
    ]},
    {"sequence": "GGCUAGAACUAGUGGAUCCCCCGGCGCCCGGCGGCUCGAGCCCGGGUAAGUGUUAAUAGUCUGCAUGCCGCCGGGCGCCAUGCCUGCAGGUCGACUCUAGAAAACAUG", "values": [
      {"measurement": "binding signal", "setting": "[4]", "value": "4.73 log2 enrichment (interaction score)"}
    ]},
    {"sequence": "GGCUAGAACUAGUGGAUCCCCCGGCGCCCGGCGGCUCGAGCCCGGGUAAGUGUGAAUAGUCUGCAUGCCGCCGGGCGCCAUGCCUGCAGGUCGACUCUAGAAAACAUG", "values": [
      {"measurement": "binding signal", "setting": "[4]", "value": "1.28 log2 enrichment (interaction score)"}
    ]},
    {"sequence": "GGCUAGAACUAGUGGAUCCCCCGGCGCCCGGCGGCUCGAGCCCGGGUAAGUGUAUAUAGUCUGCAUGCCGCCGGGCGCCAUGCCUGCAGGUCGACUCUAGAAAACAUG", "values": [
      {"measurement": "binding signal", "setting": "[6]", "value": "3.28 log2 enrichment (interaction score)"},
      {"measurement": "binding signal", "setting": "[10]", "value": "3.04 log2 enrichment (interaction score)"}
    ]},
    {"sequence": "GGCUAGAACUAGUGGAUCCCCCGGCGCCCGGCGGCUCGAGCCCGGGUAAGUGCAAAUAGUCUGCAUGCCGCCGGGCGCCAUGCCUGCAGGUCGACUCUAGAAAACAUG", "values": [
      {"measurement": "binding signal", "setting": "[9]", "value": "2.34 log2 enrichment (interaction score)"}
    ]}
  ]
}
